# Assay results from PubChem BioAssay (NCATS).
# Inconclusive results are not listed. A call without a number means that no potency is given here. Values without a mark were called inactive. Calls of active or inactive are those of the source. The call rests on the fitted dose curve; in most records, active means well fitted curve in the direction sought with a large enough effect; inconclusive means small, poorly fitted or top-dose-only effect, or another doubt; inactive means no such curve, though single readings can be large; an effect the other way counts as inactive or inconclusive.
# Tests used:
# [1] = system: HEK293; experiment: Cytotoxic Profiling of Annotated Libraries Using Quantitative High-Throughput Screening (AID 1296008); conditions: Five cell lines viability, CellTiter-Glo ATP luminescence, 48-72 h; max response: active compounds read low; further: nearly all actives have a fitted effect of over 60% in size; further: potency means the concentration at half of the fitted maximal effect
# Procedure, shortened: (§1)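 Cytotoxicity was measured as CellTiter-Glo ATP luminescence, read after 10 min at room temperature. Compound treatment of the cells lasted 48 or 72 hr at 37 degrees Celsius in a qHTS format.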
# [2] = system: HaCat; experiment: as above; conditions: Five cell lines viability, CellTiter-Glo ATP luminescence, 48-72 h; max response: active compounds read low
# Procedure, shortened: as §1
# [3] = system: KB-3-1; experiment: as above; conditions: Five cell lines viability, CellTiter-Glo ATP luminescence, 48-72 h; max response: active compounds read low
# Procedure, shortened: as §1
# [4] = system: NIH3T3; experiment: as above; conditions: Five cell lines viability, CellTiter-Glo ATP luminescence, 48-72 h; max response: active compounds read low
# Procedure, shortened: as §1
# [5] = system: HACAT; experiment: qHTS assay to identify novel small-molecules to repurpose for Merkel cell carcinoma treatment (AID 1296009); conditions: MCC and control cell lines, CellTiter-Glo viability, 72 h; series mostly up to 44.8 µM; further: nearly all actives have a fitted effect of over 60% in size
# Procedure, shortened: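 Cell viability, measured as CellTiter-Glo luminescence, was normalized between DMSO and no-cell wells. The cells had been exposed to 8- or 11-point compound dilutions for 72 hr at 37 degree celsius.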
# [6] = system: C33A; experiment: Primary qHTS to identify gynecologic anti-cancer compounds using libraries of approved drugs and bioactive compounds (AID 1345084); conditions: Gynecologic cancer cell panel viability, ATPlite luminescence, 48 h; series mostly up to 57.5 µM; further: nearly all actives have a fitted effect of over 55% in size
# Procedure, shortened: (§2)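 Cytotoxicity screen measuring ATP content by luciferase luminescence. Each compound is applied at five concentrations for 48 h at 37 C with 5% CO2.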
# [7] = system: CAOV3; experiment: as above; conditions: Gynecologic cancer cell panel viability, ATPlite luminescence, 48 h; series mostly up to 57.5 µM
# Procedure, shortened: as §2
# [8] = system: CASKI; experiment: as above; conditions: Gynecologic cancer cell panel viability, ATPlite luminescence, 48 h; series mostly up to 57.5 µM
# Procedure, shortened: as §2
# [9] = system: Es-2; experiment: as above; conditions: Gynecologic cancer cell panel viability, ATPlite luminescence, 48 h; series mostly up to 57.5 µM
# Procedure, shortened: as §2
# [10] = system: HeLa; experiment: as above; conditions: Gynecologic cancer cell panel viability, ATPlite luminescence, 48 h; series mostly up to 57.5 µM
# Procedure, shortened: as §2
# [11] = system: Hek293T; experiment: as above; conditions: Gynecologic cancer cell panel viability, ATPlite luminescence, 48 h, control line for the selectivity index; series mostly up to 57.5 µM
# Procedure, shortened: as §2
# [12] = system: JEG-3; experiment: as above; conditions: Gynecologic cancer cell panel viability, ATPlite luminescence, 48 h; series mostly up to 57.5 µM
# Procedure, shortened: as §2
smiles,measurement,setting,value
Nc1nc2c(c(N3CCNCC3)n1)CCC1=C2[C@@H]2CCCC[C@@H]2O1,Potency,[1],18.4 µM (active)
same,outcome,[2],inactive
same,max response,[3],-5.74%
same,max response,[4],-4.38%
same,Potency,[5],inactive
same,Potency,[6],inactive
same,Potency,[7],inactive
same,Potency,[8],inactive
same,Potency,[9],inactive
same,Potency,[10],inactive
same,Potency,[11],inactive
same,Potency,[12],inactive
CC(C)S(=O)(=O)N[C@H]1CCOC[C@@H]1c1ccc(-c2ccc(C#N)s2)cc1,max response,[1],-111%
same,outcome,[2],inactive
same,outcome,[3],inactive
same,max response,[4],-6.39%
same,Potency,[5],inactive
same,Potency,[6],inactive
same,Potency,[8],inactive
same,Potency,[9],inactive
same,Potency,[10],inactive
same,Potency,[11],inactive
same,Potency,[12],inactive
CC(=O)O[C@@H]1[C@H](O[C@@H]2O[C@@H](CO)[C@H](O)[C@H]2O)[C@@H](O[C@@H]2O[C@@H](C)[C@H](O[C@@H]3OC[C@@H](O)[C@H](O)[C@H]3O)[C@@H](O)[C@H]2O)[C@H](OC(=O)[C@]23CCC(C)(C)C[C@H]2C2=CCC4[C@@]5(C)CC[C@H](O[C@@H]6O[C@H](C(=O)O)[C@@H](O)[C@H](O)[C@H]6O[C@@H]6O[C@H](CO)[C@H](O)[C@H](O)[C@H]6O)[C@@](C)(C=O)C5CC[C@@]4(C)[C@]2(C)CC3)O[C@@H]1C (stereo partly drawn),max response,[1],-1.69%
same,outcome,[2],inactive
same,max response,[3],5.7%
same,max response,[4],4.82%
same,outcome,[5],inactive [at 9.27 µM]
same,"activity change, negative = cytotoxicity",[6],4.84% [at 6.55 µM]
same,"activity change, negative = cytotoxicity",[8],4.57% [at 6.55 µM]
same,"activity change, negative = cytotoxicity",[9],4.09% [at 6.55 µM]
same,"activity change, negative = cytotoxicity",[10],11.1% [at 6.55 µM]
same,"activity change, negative = cytotoxicity",[11],2.65% [at 6.55 µM]
same,"activity change, negative = cytotoxicity",[12],11.6% [at 6.55 µM]
O=C(O[C@H]1[C@@H]2C=CO[C@@H](O[C@@H]3O[C@H](CO)[C@@H](O)[C@H](O)[C@H]3O)[C@@H]2[C@@]2(CO)O[C@@H]12)c1ccccc1,max response,[1],-2.12%
same,outcome,[2],inactive
same,outcome,[3],inactive
same,max response,[4],-6.96%
same,Potency,[5],inactive
same,Potency,[6],inactive
same,Potency,[8],inactive
same,Potency,[9],inactive
same,Potency,[10],inactive
same,Potency,[11],inactive
same,Potency,[12],inactive
CC(C)(O)C1CCC(C)(C2CCC3(C)C4CCC5C(C)(C(=O)OC6OC(CO)C(O)C(O)C6O)C(O)CC(O)C56CC46CCC23C)O1 (stereo not drawn),max response,[1],0.689%
same,outcome,[2],inactive
same,max response,[3],-9.11%
same,max response,[4],-1.85%
same,Potency,[5],inactive
same,Potency,[6],inactive
same,Potency,[8],inactive
same,Potency,[9],inactive
same,Potency,[10],inactive
same,Potency,[11],inactive
same,Potency,[12],inactive
COc1cc(C(=O)OC[C@H]2O[C@@H](Oc3ccccc3/C=C/C(=O)O)[C@H](O)[C@@H](O)[C@@H]2O)cc(OC)c1OC,max response,[1],-0.285%
same,outcome,[2],inactive
same,max response,[3],5.09%
same,max response,[4],0.074%
same,Potency,[5],inactive
same,Potency,[6],inactive
same,Potency,[8],inactive
same,Potency,[9],inactive
same,Potency,[10],inactive
same,Potency,[11],inactive
same,Potency,[12],inactive
CC1(C)CC[C@]2(C(=O)O[C@@H]3O[C@H](CO)[C@@H](O)[C@H](O)[C@H]3O)CC[C@]3(C)C(=CCC4[C@@]5(C)CC[C@H](O[C@@H]6O[C@H](C(=O)O)[C@@H](O)[C@H](O)[C@H]6O)C(C)(C)C5CC[C@]43C)C2C1 (stereo partly drawn),max response,[1],-5.49%
same,outcome,[2],inactive
same,max response,[3],6.58%
same,max response,[4],-3.14%
same,outcome,[5],inactive [at 9.27 µM]
same,"activity change, negative = cytotoxicity",[6],3.23% [at 11.6 µM]
same,"activity change, negative = cytotoxicity",[8],-0.46% [at 11.6 µM]
same,"activity change, negative = cytotoxicity",[9],6.53% [at 11.6 µM]
same,"activity change, negative = cytotoxicity",[10],7.58% [at 11.6 µM]
same,"activity change, negative = cytotoxicity",[11],5.45% [at 11.6 µM]
same,"activity change, negative = cytotoxicity",[12],7.56% [at 11.6 µM]
O=C(O)C1CN(Cc2ccc(-c3nc4cc(Cc5ccccc5F)ccc4s3)c(F)c2)C1,max response,[1],-0.852%
same,outcome,[2],inactive
same,max response,[3],-5.18%
same,max response,[4],3.31%
same,outcome,[5],inactive [at 9.27 µM]
same,"activity change, negative = cytotoxicity",[6],7.49% [at 11.6 µM]
same,"activity change, negative = cytotoxicity",[9],0.907% [at 11.6 µM]
same,"activity change, negative = cytotoxicity",[10],11.8% [at 11.6 µM]
same,"activity change, negative = cytotoxicity",[11],9.39% [at 11.6 µM]
same,"activity change, negative = cytotoxicity",[12],9.86% [at 11.6 µM]
CC(C)=CCC/C(C)=C/CO[C@@H]1O[C@H](CO)[C@@H](O)[C@H](O)[C@H]1O,max response,[1],1.41%
same,outcome,[2],inactive
same,outcome,[3],inactive
same,max response,[4],-9.17%
same,Potency,[5],inactive
same,Potency,[6],inactive
same,Potency,[8],inactive
same,Potency,[9],inactive
same,Potency,[10],inactive
same,Potency,[11],inactive
same,Potency,[12],inactive
C=C(C(=O)O)[C@H]1C[C@]2(C)[C@@H](O)CC[C@]23O[C@H]1C[C@@H]3C,max response,[1],-6.98%
same,outcome,[2],inactive
same,outcome,[3],inactive
same,max response,[4],-13.7%
same,Potency,[5],inactive
same,Potency,[6],inactive
same,Potency,[8],inactive
same,Potency,[9],inactive
same,Potency,[10],inactive
same,Potency,[11],inactive
same,Potency,[12],inactive
COc1ccc(-c2cnc3ccc(NCc4ccc(S(N)(=O)=O)cc4)nn23)cc1OC,max response,[1],-0.271%
same,outcome,[2],inactive
same,max response,[3],-8.36%
same,max response,[4],-14%
same,Potency,[5],inactive
same,Potency,[6],inactive
same,Potency,[7],inactive
same,Potency,[9],inactive
same,Potency,[10],inactive
same,Potency,[11],inactive
same,Potency,[12],inactive
O=C1NC(Cc2c[nH]c3ccccc23)C(=O)NC1Cc1cnc[nH]1 (stereo not drawn),max response,[1],-5.57%
same,outcome,[2],inactive
same,outcome,[3],inactive
same,max response,[4],3.67%
same,Potency,[5],inactive
same,Potency,[6],inactive
same,Potency,[8],inactive
same,Potency,[9],inactive
same,Potency,[10],inactive
same,Potency,[11],inactive
same,Potency,[12],inactive
Cc1cc(C)c(CNC(=O)c2cc(-c3ccc(CN4CCOCC4)cc3)cc3c2cnn3C2CCCC2)c(=O)[nH]1,Potency,[1],14.8 µM (active)
same,outcome,[2],inactive
same,max response,[3],8.22%
same,max response,[4],-0.531%
same,Potency,[5],inactive
same,Potency,[6],inactive
same,Potency,[8],inactive
same,Potency,[9],inactive
same,Potency,[10],inactive
same,Potency,[11],inactive
same,Potency,[12],inactive
